Laboratory results as given in PubChem BioAssay.
Activity calls are given as the source filed them.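 Rule for the calls, unless noted: active = inhibition above 20% together with a positive visual image hit; inconclusive = visual image hit but inhibition not above 20%; inactive = no visual image hit.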

What was measured:
[1] = inhibitors of TNFa-induced NFkB p65 translocation, primary screen, imaging, HUVEC, MLSMR starter and 10KST1 sets (AID 438); conditions: HUVEC TNFa-induced p65 nuclear translocation; cell count: measured here: nuclei count (cytotoxicity indicator), at 2.08 µM; inhibition: at 2 µM, stronger effect = higher value, 0% TNFa-plus-vehicle, 100% no-TNFa wells;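 note: compound added about 3h40 before a 20 min TNFalpha stimulation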;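 for inhibition: signal is the nuclear over cytoplasmic p65 intensity ratio per well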
[2] = inhibitors of mutant huntingtin aggregation, primary screen, imaging, exon1htt(103Q)mCFP cells, high-content imaging (AID 483;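 active = visual image review flags a hit and inhibition of aggregation exceeds 20%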;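 note: compound exposure lasted 3 days before fixation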;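 for nuclei count: percent of the per-plate median nuclei count of sample wells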); conditions: exon1htt(103Q)mCFP cell line, aggregate imaging, at 2 µM; inhibition of aggregation: stronger effect = higher value; nuclei count: measured here: cell count, toxicity
[3] = inhibitors of E-selectin induction by TNFa, primary screen, imaging, HUVEC, immunofluorescence, MLSMR starter and 10KST1 sets (AID 487;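 active = visually confirmed hit in the image check and inhibition above 20%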;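 for inhibition: signal is fraction of cell area covered by stained E-selectin grains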;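 for nuclei count: 100% = median nuclei count of all wells on the same plate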); conditions: HUVEC TNFalpha-induced E-selectin immunofluorescence imaging, at 2 µM; inhibition: stronger effect = higher value; nuclei count: measured here: cell number, toxicity
[4] = target: Voltage-gated potassium channel subunit beta-2 (Rattus norvegicus) (UniProt P62483); assay: KvBeta enzyme negative modulators, primary screen, biochemical, NADPH fluorescence (AID 622;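 active = fluorescence slope higher than the sample average by over 3 SD, cut at about -0.22 in these data, passing the limit was not always enough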;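 note: slope of raw intensity against log time taken from 70 to 1610 s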); conditions: recombinant KvBeta, 4-cyanobenzaldehyde reduction, at 10 µM, stronger effect = higher value
[5] = target: Voltage-gated potassium channel subunit beta-2 (Rattus norvegicus) (UniProt P62483); assay: KvBeta positive modulators, primary screen, biochemical, NADPH fluorescence (AID 623;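 active = NADPH fluorescence slope more negative than the mean of all samples by about 3 SD, 99.7% confidence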;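 note: fluorescence intensity change per second fitted from 20 to 320 s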); conditions: Recombinant KvBeta, NADPH fluorescence decrease slope, 10 min; at 10 µM; stronger effect = lower value
[6] = target: Alpha-2C adrenergic receptor (Homo sapiens) (UniProt P18825); assay: modulators of alpha2C/GIRK thallium flux, primary screen, cell-based, HEK293 alpha2C/GIRK1/2 (AID 624;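 active = fluorescence slope after compound addition differing from the mean of all screened samples at 99.7% confidence, in either direction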;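 note: slope of fluorescence ratio to pre-addition baseline per second over 15 to 24 s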); conditions: thallium flux BTC fluorescence, at 10 µM, actives lie on both sides
[7] = inhibitors of Sendai virus-induced IRF3 signaling, primary screen, TLR/RLR signaling modifier project, cell-based, Sendai virus stimulus, luciferase, 10K MLSCN set (AID 602276;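 active = inhibition at or above 50% at 10 µM; inactive = inhibition below 50%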;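 note: firefly luciferase from ISG56 promoter only with Renilla not read in this screen; 0% = Sendai virus plus DMSO and 100% = medium plus DMSO without virus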); conditions: HEK293 RL24 IRF3 luciferase reporter, at 10 µM, stronger effect = higher value
[8] = inhibitors of poly I:C-induced TLR3 signaling, primary screen, cell-based, poly I:C stimulus, luciferase, 10K MLSCN set (AID 602277;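 active = inhibition of the reporter signal at or above 50%; inactive = inhibition below 50%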); conditions: HEK293-TLR3 RL24 IRF3 luciferase reporter, at 10 µM, stronger effect = higher value

Alpha-2C adrenergic receptor (Homo sapiens), sequence (P18825 whole entry, looked up): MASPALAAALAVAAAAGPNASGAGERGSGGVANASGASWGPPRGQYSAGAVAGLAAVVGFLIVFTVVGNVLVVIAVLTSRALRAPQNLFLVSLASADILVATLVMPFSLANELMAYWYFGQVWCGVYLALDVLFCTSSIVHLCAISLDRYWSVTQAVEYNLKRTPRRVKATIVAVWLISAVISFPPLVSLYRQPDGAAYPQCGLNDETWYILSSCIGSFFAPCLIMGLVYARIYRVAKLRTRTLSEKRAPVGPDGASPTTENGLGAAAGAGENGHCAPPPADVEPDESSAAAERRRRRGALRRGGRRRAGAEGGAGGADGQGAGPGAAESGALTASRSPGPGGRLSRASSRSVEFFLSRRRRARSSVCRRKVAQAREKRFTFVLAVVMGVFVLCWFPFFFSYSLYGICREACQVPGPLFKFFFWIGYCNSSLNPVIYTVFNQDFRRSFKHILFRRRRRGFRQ
Voltage-gated potassium channel subunit beta-2 (Rattus norvegicus), sequence (P62483 whole entry, looked up): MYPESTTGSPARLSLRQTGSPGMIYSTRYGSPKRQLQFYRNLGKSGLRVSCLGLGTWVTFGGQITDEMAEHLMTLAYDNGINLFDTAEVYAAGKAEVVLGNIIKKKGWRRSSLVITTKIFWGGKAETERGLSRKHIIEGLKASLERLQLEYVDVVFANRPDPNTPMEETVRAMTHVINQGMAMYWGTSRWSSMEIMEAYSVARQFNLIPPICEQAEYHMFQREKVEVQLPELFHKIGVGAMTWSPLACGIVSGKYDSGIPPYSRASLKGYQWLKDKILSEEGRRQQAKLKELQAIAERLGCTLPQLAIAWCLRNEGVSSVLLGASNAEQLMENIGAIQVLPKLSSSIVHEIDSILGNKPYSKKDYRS

| SMILES | cell count [1] | inhibition [1] | inhibition of aggregation [2] | nuclei count [2] [%] | inhibition [3] | nuclei count [3] [%] | fluorescence slope [4] | NADPH fluorescence slope [5] | slope [6] | inhibition [7] | inhibition [8] |
| --- | --- | --- | --- | --- | --- | --- | --- | --- | --- | --- | --- |
| CC(=O)c1cccc(N(CC(=O)N2CCCC2)S(C)(=O)=O)c1 | 529 | -5.4% (inactive) | 14.6% (inactive) | 88.4 | -11.1% (inactive) | 94.9 | -0.467 (inactive) | 2.1e-05 (inactive) | 0.00662 (inactive) | 13.6% (inactive) | 20% (inactive) |
| Cc1nc2ccccn2c1/C(O)=C1\C(=O)C(=O)N(CCCN(C)C)C1c1ccc(F)cc1 (stereo not drawn) | 507 | 21.6% (inactive) | -28.8% (inactive) | 92.5 | -54.5% (inactive) | 122 | -0.566 (inactive) | 1.9e-05 (inactive) | 0.00687 (inactive) | 6.26% (inactive) | 3.28% (inactive) |
| CCCC(=O)Nc1cc(C)c2c(=O)oc3ccccc3c2n1 | 627 | -24.4% (inactive) | -6.5% (inactive) | 97.4 | -37.2% (inactive) | 121 | -0.447 (inactive) | -7.8e-05 (inactive) | 0.0057 (inactive) | -9.8% (inactive) | -24.7% (inactive) |
| CCS(=O)(=O)NCCc1cc2c(OC)ccc(OC)c2[nH]c1=O | 349 | -15.2% (inactive) | 12.1% (inactive) | 83.7 | 38.9% (inactive) | 95.1 | -0.488 (inactive) | -3.1e-05 (inactive) | 0.00489 (inactive) | 16.6% (inactive) | 26.4% (inactive) |
| CCOC(=O)c1ccccc1NC(=O)CSc1nnc(COc2ccccc2C)n1C | 667 | 14.9% (inactive) | 11.9% (inactive) | 97.3 | 45.4% (inactive) | 100 | -0.346 (inactive) | -4.2e-05 (inactive) | 0.00577 (inactive) | 16.9% (inactive) | 22.9% (inactive) |
| Cc1ccc2cc(CN(CCN3CCCC3)C(=O)Nc3ccc(F)cc3)c(=O)[nH]c2c1C | 540 | -29.6% (inactive) | -45.2% (inactive) | 109 | -47.4% (inactive) | 111 | -0.587 (inactive) | 2.1e-05 (inactive) | 0.00603 (inactive) | 3.48% (inactive) | 16.1% (inactive) |
| CC1CN(C(=O)c2scc3c2OCCO3)CC(C)O1 (stereo not drawn) | 190 | -5.4% (inactive) | 0.7% (inactive) | 75 | 11.5% (inactive) | 77 | -0.598 (inactive) | -1.6e-05 (inactive) | 0.00693 (inactive) | 17.3% (inactive) | 20.4% (inactive) |
| COc1cccc(NC(=O)C2CCCN2C(=O)Nc2cccc(F)c2)c1 (stereo not drawn) | 584 | -15.1% (inactive) | -3.6% (inactive) | 86.9 | -62.2% (inactive) | 111 | -0.512 (inactive) | -5.6e-05 (inactive) | 0.00468 (inactive) | 9.51% (inactive) | 8.88% (inactive) |
| CCCCOc1ccc(N(CC(=O)NC2CCCC2)C(=O)CCC(=O)Nc2ccccn2)cc1 | 582 | -1.5% (inactive) | -1.9% (inactive) | 94 | -7.6% (inactive) | 101 | -0.416 (inactive) | 1.8e-06 (inactive) | 0.00642 (inactive) | 15.8% (inactive) | 28.8% (inactive) |
| Cc1[nH]nc(N=CC2=C(O)CC(C)(C)CC2=O)c1-c1ccccc1 | 551 | -8.6% (inactive) | -3.5% (inactive) | 85.2 | 15.4% (inactive) | 95.3 | -0.344 (inactive) | -2.3e-05 (inactive) | 0.00489 (inactive) | -16.8% (inactive) | 13.8% (inactive) |
| CC(NC(=O)COc1ccccc1)C(=O)NC1=NCCS1 (stereo not drawn) | 356 | 2% (inactive) | 8.1% (inactive) | 104 | -85.5% (inactive) | 128 | -0.35 (inactive) | -2.2e-05 (inactive) | 0.00548 (inactive) | 14.4% (inactive) | 20.3% (inactive) |
| COc1ccc(C(C(C(=O)c2ccco2)N2CCOCC2)N2CCOCC2)cc1 (stereo not drawn) | 534 | 5.4% (inactive) | 2.2% (inactive) | 87.8 | 57.2% (inactive) | 91.5 | -0.401 (inactive) | 1.7e-05 (inactive) | 0.0056 (inactive) | 2.32% (inactive) | -5.02% (inactive) |
| CC1CCc2nn(CC(=O)Nc3ccc(F)cc3F)cc2C1 (stereo not drawn) | 644 | -2.3% (inactive) | -37.3% (inactive) | 41.3 | -2.5% (inactive) | 111 | -0.543 (inactive) | 1.3e-05 (inactive) | 0.00669 (inactive) | -5.03% (inactive) | 21.4% (inactive) |
| CC(C)c1nnc(NC(=O)CCC(=O)NCc2ccc3c(c2)OCO3)s1 | 571 | 11.2% (inactive) | -5.1% (inactive) | 95.8 | 21.4% (inactive) | 97.3 | -0.404 (inactive) | -4.6e-05 (inactive) | 0.00581 (inactive) | 14.1% (inactive) | 13.8% (inactive) |
| O=C(CN(C(=O)CCNC(=O)c1ccco1)c1ccccc1)NC1CCCC1 | 311 | -7.8% (inactive) | 27.1% (inactive) | 93.4 | -61.7% (inactive) | 113 | -0.542 (inactive) | 2.6e-05 (inactive) | 0.00484 (inactive) | -10.7% (inactive) | -6.31% (inactive) |
| COCCN(C(=O)c1csnn1)C(C(=O)NC1CCCCC1)c1cccs1 (stereo not drawn) | 370 | 5% (inactive) | -6.3% (inactive) | 107 | -52.1% (inactive) | 95.8 | -0.335 (inactive) | 5.1e-05 (inactive) | 0.00648 (inactive) | 10.7% (inactive) | 23.1% (inactive) |
| Cc1cc2nc(-c3ccco3)cc(C(F)(F)F)n2n1 | 903 | 3.5% (inactive) | -18.7% (inactive) | 104 | -56.6% (inactive) | 121 | -0.578 (inactive) | -1.8e-05 (inactive) | 0.00736 (inactive) | 10.1% (inactive) | 18.3% (inactive) |
| COc1ccccc1NC1=NC(c2ccc(Cl)cc2)N=C(N)N1 (stereo not drawn) | 395 | 5.2% (inactive) | -17.1% (inactive) | 35.1 | -308% (inactive) | 124 | -0.299 (inactive) | -4.5e-05 (inactive) | 0.0046 (inactive) | 29.3% (inactive) | 49.9% (inactive) |
| CC1CCCN(C(=O)C23CCC(C)(C(=O)C2)C3(C)C)C1 (stereo not drawn) | 636 | 0% (inactive) | -8.3% (inactive) | 90.8 | -29.8% (inactive) | 99.7 | -0.593 (inactive) | -1.7e-05 (inactive) | 0.00596 (inactive) | 5.18% (inactive) | 8.32% (inactive) |
| COc1ccc(NC(=O)c2cc(C(C)C)on2)c(OC)c1 | 568 | -11.1% (inactive) | 33.2% (inactive) | 100 | 7.6% (inactive) | 107 | -0.576 (inactive) | -1.2e-05 (inactive) | 0.00755 (inactive) | -35.5% (inactive) | -63.9% (inactive) |
| O=C(CSc1nc2ncccc2[nH]1)Nc1ccc2c(c1)OCCO2 | 507 | 1.7% (inactive) | 10.1% (inactive) | 87.8 | -113% (inactive) | 177 | -0.509 (inactive) | 2.9e-05 (inactive) | 0.00643 (inactive) | -4.29% (inactive) | -22.7% (inactive) |
| COc1ccc(S(=O)(=O)CCC(=O)O)cc1 | 756 | -2.2% (inactive) | 25.4% (inactive) | 126 | -47.5% (inactive) | 107 | -0.603 (inactive) | 1.2e-05 (inactive) | 0.00748 (inactive) | 17% (inactive) | 21.8% (inactive) |
| Cc1c(C(=O)N2CCOCC2)oc2ccc(S(=O)(=O)N3CCCC3)cc12 | 729 | -14.1% (inactive) | 4.5% (inactive) | 106 | -31.7% (inactive) | 105 | -0.518 (inactive) | -7.1e-05 (inactive) | 0.00624 (inactive) | -1.69% (inactive) | 2.47% (inactive) |
| O=C(NC1CCCCC1)C1CCCN1C(=O)NCc1ccccc1 (stereo not drawn) | 317 | 3.4% (inactive) | 7.5% (inactive) | 106 | -33.5% (inactive) | 120 | -0.43 (inactive) | -5.2e-05 (inactive) | 0.00543 (inactive) | 5.02% (inactive) | 10.2% (inactive) |
| Cn1cnc2c1c(=O)n(Cc1cccc(Br)c1)c(=O)n2C | 320 | 1.4% (inactive) | 9.8% (inactive) | 113 | -17.1% (inactive) | 122 | -0.38 (inactive) | 8.1e-07 (inactive) | 0.00734 (inactive) | 14.2% (inactive) | 14.4% (inactive) |
| O=S(c1ccsc1)c1ccsc1 | 444 | 6.5% (inactive) | 1.4% (inactive) | 95.8 | 13% (inactive) | 99.8 | -0.497 (inactive) | -4.1e-05 (inactive) | 0.00527 (inactive) | 19.8% (inactive) | 26.3% (inactive) |
| COC(=O)C1=C(CSCc2ccco2)NC(=O)NC1c1cc(C)ccc1C (stereo not drawn) | 369 | -10.5% (inactive) | -15.1% (inactive) | 115 | -20.5% (inactive) | 109 | -0.423 (inactive) | 3.5e-05 (inactive) | 0.00488 (inactive) | -3.03% (inactive) | -1.57% (inactive) |
| Cc1cccc(-c2cc3nc(C)cc(NCCCN(C)C)n3n2)c1 | 399 | -0.5% (inactive) | -9.4% (inactive) | 114 | -44.2% (inactive) | 98.7 | -0.56 (inactive) | -7.5e-05 (inactive) | 0.00413 (inactive) | 21% (inactive) | 9.1% (inactive) |
